# In PubChem BioAssay (EPA / NIEHS):
# Values joined by “and” are separate entries in the source; they are usually repeats but may differ in a detail not shown here. Equal values may be shown once. Results filed as inconclusive are left out. Where a structure was tested more than once in an assay, its records may differ in their call. Active and inactive are the calls of the source. How the source made its calls: active means hit-call score of the fitted dose curve at least 0.9, where 1 is the maximum; inconclusive means response in the unintended direction; inactive means score below 0.9.
# Key:
# [1] = target: human Beta-secretase (BACE), BACE1 (gene 23621) (UniProt P56817); assay: NVS_ENZ_hBACE: NovaScreen (NVS) Enzymatic Assay for human Beta-secretase (BACE) (AID 2283140);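 further: hits are inhibitors that reduce fluorescent substrate signal versus DMSO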
# In short: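 Enzyme activity of SF9-produced BACE1 is measured cell-free by fluorescence, 1 hour post dosing, normalised to DMSO. Screening used 25 uM in duplicate, with concentration-response follow-up for actives.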
# Caspase-3 (Homo sapiens) = Caspase-3 (Homo sapiens) (UniProt P42574); assay: NVS_ENZ_hCASP3: NovaScreen (NVS) Enzymatic Assay for human Caspase 3 (CASP3) (AID 2283139)
# In short: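 Single-concentration screening at 25 uM in duplicate, with concentration-response follow-up to a 50 uM maximum for chemicals passing the threshold. Caspase-3 (human, E. coli-expressed) activity was read as substrate fluorescence after 1 h, with loss of signal relative to DMSO.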
# [2] = target: human AMP-activated Protein Kinase, alpha 1 (AMPKa1), PRKAA1 (gene 5562) (UniProt Q13131); assay: NVS_ENZ_hAMPKa1: NovaScreen (NVS) Enzymatic Assay for human AMP-activated Protein Kinase, alpha 1 (AMPKa1) (AID 2283130)
# Experimental: NVS_ENZ_hAMPKa1 is a biochemical, single-readout assay that uses extracted gene-proteins in a cell-free assay. Measurements were taken 1 hour after chemical dosing in a 384-well plate.NVS_ENZ_hAMPKa1 is one of one assay component(s) measured or calculated from the NVS_ENZ_hAMPKa1 assay. It is designed to make measurements of enzyme activity, a form of enzyme reporter, as detected with fluorescence intensity signals by Fluorescence and electrophoretic mobility shift technology.Data from the assay component NVS_ENZ_hAMPKa1 was analyzed into 1 assay endpoint. This assay endpoint, NVS_ENZ_hAMPKa1, was analyzed in the positive analysis fitting direction relative to DMSO as the negative control and baseline of activity. Using a type of enzyme reporter, loss-of-signal activity can be used to understand changes in the enzymatic activity as they relate to the gene PRKAA1. Furthermore, this assay endpoint can be referred to as a primary readout, because this assay has produced multiple assay endpoints where this one serves a enzymatic activity function. To generalize the intended target to other relatable targets, this assay endpoint is annotated to the kinase intended target family, where the subfamily is serine/threonine kinase.
# (§1) Binding assays used specific radioligands (tritiated, iodinated) with non-radioactive competitive displacement ligands in agonist or antagonist protocols (as indicated) and various reference compounds and inhibitors to titrate specific binding to receptors and transporters. Most enzyme assays (CYPs, kinases, phosphatases, proteases, HDACs) used recombinant protein and specific substrates (fluorescence mostly, some colorimetric and radioactive) and inhibitors, followed by a biochemical separation of substrate and product. All assays for the biochemical HTS were initially run in duplicate at a single concentration (10 uM for CYP450 assays and 25 uM for all others). Assay-chemical combinations meeting a pre-defined threshold (e.g., 30% inhibition and other criteria defined below) were then run in singleton concentration-response format with maximum concentration of 20 uM for CYPs and 50 uM for all others. Each assay was run with positive and negative controls, and concurrent controls on every plate. The follow-up (secondary) screen tested active chemical-pairs in concentration series, as well as a few additional assays not tested in the primary screen, some selected negative inactives, and several cases re-run in the concentration series for confirmatory purposes.
# [3] = target: human AKT serine/threonine Kinase 1 (AKT1), AKT1 (gene 207) (UniProt P31749); assay: NVS_ENZ_hAKT1: NovaScreen (NVS) Enzymatic Assay for human AKT serine/threonine Kinase 1 (AKT1) (AID 2283138)
# In short: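 A biochemical assay with recombinant enzyme and specific substrate, read by fluorescence intensity with mobility-shift separation 1 hour after dosing. Actives from 25 uM duplicate screening were titrated up to 50 uM against DMSO baseline.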
# [4] = target: human AKT serine/threonine Kinase 2 (AKT2), AKT2 (gene 208) (UniProt P31751); assay: NVS_ENZ_hAKT2: NovaScreen (NVS) Enzymatic Assay for human AKT serine/threonine Kinase 2 (AKT2) (AID 2283141)
# In short: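 Cell-free fluorescence/electrophoretic mobility shift readout of recombinant human AKT2 activity, 1 h after chemical dosing. Duplicate primary screen at 25 uM, then singleton concentration-response up to 50 uM; loss of signal versus DMSO baseline.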
# [5] = target: human Acid Phosphatase 1 (ACP1), ACP1 (gene 52) (UniProt P24666); assay: NVS_ENZ_hACP1: NovaScreen (NVS) Enzymatic Assay for human Acid Phosphatase 1 (ACP1) (AID 2283136)
# Experimental: NVS_ENZ_hACP1 is a biochemical, single-readout assay that uses extracted gene-proteins from SF9 in a cell-free assay. Measurements were taken 1.5 hours after chemical dosing in a 384-well plate.NVS_ENZ_hACP1 is one of one assay component(s) measured or calculated from the NVS_ENZ_hACP1 assay. It is designed to make measurements of enzyme activity, a form of enzyme reporter, as detected with fluorescence intensity signals by Fluorescence and electrophoretic mobility shift technology.Data from the assay component NVS_ENZ_hACP1 was analyzed into 1 assay endpoint. This assay endpoint, NVS_ENZ_hACP1, was analyzed in the positive analysis fitting direction relative to DMSO as the negative control and baseline of activity. Using a type of enzyme reporter, loss-of-signal activity can be used to understand changes in the enzymatic activity as they relate to the gene ACP1. Furthermore, this assay endpoint can be referred to as a primary readout, because this assay has produced multiple assay endpoints where this one serves a enzymatic activity function. To generalize the intended target to other relatable targets, this assay endpoint is annotated to the phosphatase intended target family, where the subfamily is acid phosphatase.
# as §1, with “Assay-chemical combinations meeting a pre-defined threshold (e.g., 30% inhibition and other criteria defined below) were then run in singleton concentration-response format with maximum concentration of 20 uM for CYPs and 50 uM for all others.” left out
# Caspase-1 (Homo sapiens) = Caspase-1 (Homo sapiens) (UniProt P29466); assay: NVS_ENZ_hCASP1: NovaScreen (NVS) Enzymatic Assay for human Caspase 1 (CASP1) (AID 2283132)
# In short: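 Compounds were first tested in duplicate at 25 uM, with follow-up concentration series up to 50 uM. The bacterially expressed enzyme was read by fluorescence at 1 h post-dosing. Signal loss versus DMSO baseline indicates reduced enzyme activity.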
# [6] = target: human Caspase 5 (CASP5), CASP5 (gene 838) (UniProt P51878); assay: NVS_ENZ_hCASP5: NovaScreen (NVS) Enzymatic Assay for human Caspase 5 (CASP5) (AID 2283137)
# In short: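 Caspase 5 enzyme activity, detected as fluorescence signal loss, is measured in a biochemical format using E. coli-expressed protein. Reading occurs 2 hours post-dosing. Screening runs at 25 uM, with confirmed actives titrated to 50 uM maximum.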
# [7] = target: human Caspase 10 (CASP10), CASP10 (gene 843) (UniProt Q92851); assay: NVS_ENZ_hCASP10: NovaScreen (NVS) Enzymatic Assay for human Caspase 10 (CASP10) (AID 2283133)
# In short: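 Fluorescence-intensity enzyme read-out of E. coli-expressed CASP10 activity, 1 h after compound. Single-point duplicates at 25 uM preceded concentration-response testing (top 50 uM) of hits; inhibition expressed as signal loss versus DMSO.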
# [8] = target: human Caspase 2 (CASP2), CASP2 (gene 835) (UniProt P42575); assay: NVS_ENZ_hCASP2: NovaScreen (NVS) Enzymatic Assay for human Caspase 2 (CASP2) (AID 2283135)
# In short: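 Single-point duplicate testing at 25 uM preceded concentration series topping at 50 uM. Activity of the recombinant E. coli-derived protease was followed by fluorescent substrate cleavage 1 h post-dosing, relative to DMSO.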
# Caspase-3 (Homo sapiens), sequence (P42574 whole entry, looked up): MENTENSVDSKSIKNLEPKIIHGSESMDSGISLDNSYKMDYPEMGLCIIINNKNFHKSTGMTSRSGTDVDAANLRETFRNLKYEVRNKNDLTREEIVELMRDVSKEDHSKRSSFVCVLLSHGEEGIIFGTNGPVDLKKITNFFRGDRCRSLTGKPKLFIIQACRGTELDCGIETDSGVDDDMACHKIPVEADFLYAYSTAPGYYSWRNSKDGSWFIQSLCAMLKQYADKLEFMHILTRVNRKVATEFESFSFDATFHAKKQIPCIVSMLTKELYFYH
# human AKT serine/threonine Kinase 1 (AKT1), AKT1 (gene 207), sequence (P31749 whole entry, looked up): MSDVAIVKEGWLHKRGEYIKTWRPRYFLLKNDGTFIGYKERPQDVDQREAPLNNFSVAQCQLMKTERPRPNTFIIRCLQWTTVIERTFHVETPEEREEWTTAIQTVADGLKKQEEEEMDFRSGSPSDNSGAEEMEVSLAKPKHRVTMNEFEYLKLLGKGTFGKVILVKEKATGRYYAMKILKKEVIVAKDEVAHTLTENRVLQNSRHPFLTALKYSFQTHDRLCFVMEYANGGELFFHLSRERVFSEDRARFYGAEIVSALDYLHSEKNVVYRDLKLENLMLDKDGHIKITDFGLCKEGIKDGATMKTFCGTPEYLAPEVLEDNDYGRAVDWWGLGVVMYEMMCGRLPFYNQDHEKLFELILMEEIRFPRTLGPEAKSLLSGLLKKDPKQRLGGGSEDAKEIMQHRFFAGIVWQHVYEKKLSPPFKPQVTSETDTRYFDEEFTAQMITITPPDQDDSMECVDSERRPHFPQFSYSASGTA
# human Caspase 5 (CASP5), CASP5 (gene 838), sequence (P51878 whole entry, looked up): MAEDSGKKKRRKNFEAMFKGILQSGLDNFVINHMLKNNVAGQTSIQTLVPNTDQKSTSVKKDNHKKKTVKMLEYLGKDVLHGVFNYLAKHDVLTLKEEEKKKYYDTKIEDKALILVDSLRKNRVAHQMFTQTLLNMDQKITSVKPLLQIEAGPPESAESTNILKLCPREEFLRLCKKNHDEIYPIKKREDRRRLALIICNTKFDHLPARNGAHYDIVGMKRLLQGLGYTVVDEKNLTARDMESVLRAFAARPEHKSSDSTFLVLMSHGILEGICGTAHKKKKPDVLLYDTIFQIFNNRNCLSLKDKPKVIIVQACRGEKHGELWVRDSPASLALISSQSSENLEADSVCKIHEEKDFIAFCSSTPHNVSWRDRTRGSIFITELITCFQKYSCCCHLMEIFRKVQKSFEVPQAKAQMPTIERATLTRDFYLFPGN
# human Acid Phosphatase 1 (ACP1), ACP1 (gene 52), sequence (P24666 whole entry, looked up): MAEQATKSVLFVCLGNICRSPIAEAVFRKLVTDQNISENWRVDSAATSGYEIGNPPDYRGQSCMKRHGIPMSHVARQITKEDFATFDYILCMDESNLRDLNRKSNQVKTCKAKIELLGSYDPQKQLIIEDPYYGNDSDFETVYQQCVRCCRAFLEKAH
# human AKT serine/threonine Kinase 2 (AKT2), AKT2 (gene 208), sequence (P31751 whole entry, looked up): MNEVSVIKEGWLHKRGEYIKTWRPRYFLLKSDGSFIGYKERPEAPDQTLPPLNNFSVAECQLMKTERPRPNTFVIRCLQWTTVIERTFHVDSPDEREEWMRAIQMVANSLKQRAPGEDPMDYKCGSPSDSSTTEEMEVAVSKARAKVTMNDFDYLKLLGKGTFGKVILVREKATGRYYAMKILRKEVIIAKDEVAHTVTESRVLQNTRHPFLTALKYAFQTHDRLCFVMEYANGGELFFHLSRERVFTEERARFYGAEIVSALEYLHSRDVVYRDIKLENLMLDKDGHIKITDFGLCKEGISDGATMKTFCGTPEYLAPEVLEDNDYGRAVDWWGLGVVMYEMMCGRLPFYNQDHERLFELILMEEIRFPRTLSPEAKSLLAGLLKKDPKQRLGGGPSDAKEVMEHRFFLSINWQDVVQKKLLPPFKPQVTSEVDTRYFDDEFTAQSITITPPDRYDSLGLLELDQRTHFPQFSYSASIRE
# human AMP-activated Protein Kinase, alpha 1 (AMPKa1), PRKAA1 (gene 5562), sequence (Q13131 whole entry, looked up): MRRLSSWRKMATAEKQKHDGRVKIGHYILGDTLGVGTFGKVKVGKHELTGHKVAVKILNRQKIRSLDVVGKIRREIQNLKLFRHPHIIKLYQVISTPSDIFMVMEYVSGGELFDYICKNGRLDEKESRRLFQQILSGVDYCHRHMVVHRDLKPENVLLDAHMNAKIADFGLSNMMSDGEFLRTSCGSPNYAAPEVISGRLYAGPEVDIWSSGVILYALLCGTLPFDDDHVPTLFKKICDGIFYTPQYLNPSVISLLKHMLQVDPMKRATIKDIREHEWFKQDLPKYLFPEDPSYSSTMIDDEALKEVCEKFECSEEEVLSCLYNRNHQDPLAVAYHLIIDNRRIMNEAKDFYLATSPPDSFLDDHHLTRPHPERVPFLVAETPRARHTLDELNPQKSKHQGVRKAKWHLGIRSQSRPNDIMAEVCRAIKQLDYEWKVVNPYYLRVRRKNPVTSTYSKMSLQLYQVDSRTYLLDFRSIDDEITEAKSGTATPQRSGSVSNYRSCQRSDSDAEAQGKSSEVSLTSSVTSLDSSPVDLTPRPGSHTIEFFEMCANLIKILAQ
# human Beta-secretase (BACE), BACE1 (gene 23621), sequence (P56817 whole entry, looked up): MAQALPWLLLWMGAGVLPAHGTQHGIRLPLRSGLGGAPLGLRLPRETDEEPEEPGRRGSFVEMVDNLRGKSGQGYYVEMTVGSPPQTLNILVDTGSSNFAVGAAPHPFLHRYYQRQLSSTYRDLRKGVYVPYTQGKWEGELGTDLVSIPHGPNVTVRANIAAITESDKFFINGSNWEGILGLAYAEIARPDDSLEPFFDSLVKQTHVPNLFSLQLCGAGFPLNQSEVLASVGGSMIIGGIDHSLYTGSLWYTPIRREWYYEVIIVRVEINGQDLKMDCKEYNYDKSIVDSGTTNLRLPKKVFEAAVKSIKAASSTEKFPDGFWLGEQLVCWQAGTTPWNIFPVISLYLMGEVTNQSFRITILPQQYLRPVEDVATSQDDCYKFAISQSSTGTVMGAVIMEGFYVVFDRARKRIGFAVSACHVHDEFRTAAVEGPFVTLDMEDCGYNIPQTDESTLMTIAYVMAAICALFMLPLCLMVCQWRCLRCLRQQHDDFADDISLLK
# human Caspase 10 (CASP10), CASP10 (gene 843), sequence (Q92851 whole entry, looked up): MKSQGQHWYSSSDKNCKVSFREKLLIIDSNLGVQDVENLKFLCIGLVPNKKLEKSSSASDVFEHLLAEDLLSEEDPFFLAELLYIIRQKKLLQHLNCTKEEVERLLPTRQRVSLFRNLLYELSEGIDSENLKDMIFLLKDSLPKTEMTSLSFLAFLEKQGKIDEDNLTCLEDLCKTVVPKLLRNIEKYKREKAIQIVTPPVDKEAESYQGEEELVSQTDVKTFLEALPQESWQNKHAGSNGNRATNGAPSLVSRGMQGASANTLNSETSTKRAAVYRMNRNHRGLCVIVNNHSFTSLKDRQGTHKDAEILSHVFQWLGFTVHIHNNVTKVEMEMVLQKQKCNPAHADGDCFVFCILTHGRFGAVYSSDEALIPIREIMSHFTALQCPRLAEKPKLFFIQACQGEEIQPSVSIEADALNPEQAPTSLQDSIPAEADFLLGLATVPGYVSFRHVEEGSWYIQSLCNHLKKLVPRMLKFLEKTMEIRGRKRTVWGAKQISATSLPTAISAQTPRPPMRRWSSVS
# Caspase-1 (Homo sapiens), sequence (P29466 whole entry, looked up): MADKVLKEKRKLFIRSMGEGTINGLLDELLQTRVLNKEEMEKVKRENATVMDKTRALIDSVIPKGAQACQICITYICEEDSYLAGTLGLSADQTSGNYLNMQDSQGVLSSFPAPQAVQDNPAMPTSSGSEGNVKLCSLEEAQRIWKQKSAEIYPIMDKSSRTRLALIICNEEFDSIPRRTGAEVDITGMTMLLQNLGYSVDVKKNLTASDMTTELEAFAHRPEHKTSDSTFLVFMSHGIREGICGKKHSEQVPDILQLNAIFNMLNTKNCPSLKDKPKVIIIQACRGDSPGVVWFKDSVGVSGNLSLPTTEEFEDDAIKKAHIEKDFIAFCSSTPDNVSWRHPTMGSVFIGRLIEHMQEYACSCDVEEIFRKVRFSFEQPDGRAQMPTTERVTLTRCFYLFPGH
# human Caspase 2 (CASP2), CASP2 (gene 835), sequence (P42575 whole entry, looked up): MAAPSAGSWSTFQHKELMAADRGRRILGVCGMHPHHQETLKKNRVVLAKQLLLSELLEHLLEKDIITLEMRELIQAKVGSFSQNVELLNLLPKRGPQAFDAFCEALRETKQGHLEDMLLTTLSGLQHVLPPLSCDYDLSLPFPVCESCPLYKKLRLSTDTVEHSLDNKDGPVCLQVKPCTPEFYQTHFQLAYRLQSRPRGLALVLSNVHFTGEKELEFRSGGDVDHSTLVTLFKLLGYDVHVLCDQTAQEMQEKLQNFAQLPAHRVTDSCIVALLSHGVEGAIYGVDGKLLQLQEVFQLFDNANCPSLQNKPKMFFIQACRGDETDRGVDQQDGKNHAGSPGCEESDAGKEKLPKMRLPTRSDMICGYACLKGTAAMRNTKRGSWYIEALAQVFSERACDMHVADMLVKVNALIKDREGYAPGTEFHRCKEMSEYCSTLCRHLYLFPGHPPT
compound,measurement,setting,value
O=C(Nc1ccccc1)Nc1cnns1,AC50,[1],10.7 µM (active)
C[C@H]1[C@H](c2ccc(Cl)cc2)SC(=O)N1C(=O)NC1CCCCC1,outcome,Caspase-3 (Homo sapiens),inactive
N#Cc1c(Cl)c(Cl)c(Cl)c(C#N)c1Cl,AC50,[2],4.96 µM (active)
same,outcome,[3],inactive
same,outcome,[4],inactive
Oc1cc(Cl)ccc1Oc1ccc(Cl)cc1Cl,outcome,[2],inactive
same,outcome,[5],inactive
same,AC50,[1],25.5 µM (active) and 28.2 µM (active) and 7.92 µM (active)
same,outcome,[1],inactive
same,AC50,[4],41.4 µM (active)
O=C(O)C(F)(F)C(F)(F)C(F)(F)C(F)(F)C(F)(F)C(F)(F)C(F)(F)F,outcome,Caspase-1 (Homo sapiens),inactive
same,outcome,[5],inactive
same,outcome,[6],inactive
same,AC50,[1],3.58 µM (active) and 1.2 µM (active)
same,outcome,[4],inactive
CC[C@H](C)[C@H]1O[C@]2(C=C[C@@H]1C)C[C@@H]1C[C@@H](C/C=C(\C)[C@@H](O[C@H]3C[C@H](OC)[C@@H](O[C@H]4C[C@H](OC)[C@@H](O)[C@H](C)O4)[C@H](C)O3)[C@@H](C)/C=C/C=C3\CO[C@@H]4[C@H](O)C(C)=C[C@@H](C(=O)O1)[C@]34O)O2 (tested in a mixture with another compound),AC50,[2],31.2 µM (active)
Clc1ccccc1-c1nnc(-c2ccccc2Cl)nn1,outcome,[4],inactive
Oc1ccc(Cl)cc1Cc1ccccc1,outcome,[2],inactive
same,outcome,[6],inactive
same,outcome,[3],inactive
same,AC50,[1],18.9 µM (active) [middle of 6 runs]
COC(=O)c1ccccc1S(=O)(=O)NC(=O)N(C)c1nc(C)nc(OC)n1,AC50,[7],6.07 µM (active)
same,outcome,[3],inactive
same,outcome,[4],inactive
COC(=O)c1ccccc1CS(=O)(=O)NC(=O)Nc1nc(OC)cc(OC)n1,outcome,[3],inactive
O=C1c2ccccc2C(=O)N1SC(Cl)(Cl)Cl,outcome,Caspase-3 (Homo sapiens),inactive
CN1CSC(=S)N(C)C1,outcome,Caspase-1 (Homo sapiens),inactive
same,outcome,[4],inactive
Cc1cc(C)nc(NC(=O)NS(=O)(=O)c2ccccc2C(=O)OC2COC2)n1,outcome,[4],inactive
CC1(C)C(C=C(Cl)Cl)C1C(=O)OC(C#N)c1ccc(F)c(Oc2ccccc2)c1 (stereo not given),outcome,Caspase-1 (Homo sapiens),inactive
same,AC50,[1],3.31 µM (active)
C#CCN1C(=O)COc2cc(F)c(N3C(=O)C4=C(CCCC4)C3=O)cc21,outcome,[8],inactive
same,outcome,[5],inactive
CCC(C)(C)C(=O)OC1=C(c2ccc(Cl)cc2Cl)C(=O)OC12CCCCC2,AC50,[1],17.6 µM (active)
O=S(=O)(O)C(F)(F)C(F)(F)C(F)(F)C(F)(F)C(F)(F)C(F)(F)C(F)(F)C(F)(F)F,AC50,[2],15.7 µM (active) and 5.63 µM (active)
same,outcome,Caspase-1 (Homo sapiens),inactive
same,outcome,[7],inactive
same,AC50,[5],24.7 µM (active)
same,AC50,[6],26.7 µM (active) [middle of 4 runs]
same,AC50,[3],46.7 µM (active)
same,AC50,[1],2.29 µM (active) and 2.36 µM (active) and 8.91 µM (active)
CNC(=O)CSP(=S)(OC)OC,outcome,[3],inactive
CC(C)(C)C(O)C(Oc1ccc(Cl)cc1)n1cncn1 (stereo not given),outcome,[2],inactive
same,outcome,[5],inactive
CCOC1Oc2ccc(OS(C)(=O)=O)cc2C1(C)C (stereo not given),outcome,Caspase-3 (Homo sapiens),inactive
